Reference: PubChem BioAssay (NCI)
The panel holds about 83,000 compounds, 20% with a hit somewhere; the sample as a whole holds those more often.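 Treatment: one concentration, 48 hours, 96-well format. Scoring: percent growth, with anything below 10 considered active.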 Values without a mark were called inactive. Calls of active or inactive are those of the source.

What was measured:
Assay in all cases: NCI-60 one-dose screen, 48 h (100 = growth as untreated, 0 = no growth, -100 = all killed)
Settings in all cases: 10 µM
NCI-H23 lung = test system: NCI-H23 lung
NCI-H226 lung = test system: NCI-H226 lung
NCI-H460 lung = test system: NCI-H460 lung
HOP-92 NSCLC = test system: HOP-92 NSCLC
A549/ATCC NSCLC = test system: A549/ATCC NSCLC
786-0 renal = test system: 786-0 renal
COLO 205 colon = test system: COLO 205 colon
DU-145 prostate = test system: DU-145 prostate
MALME-3M melanoma = test system: MALME-3M melanoma
MDA-MB-231 breast = test system: MDA-MB-231 breast
RXF 393 renal = test system: RXF 393 renal
SF-268 CNS = test system: SF-268 CNS
SF-295 CNS = test system: SF-295 CNS
SF-539 CNS = test system: SF-539 CNS
UACC-257 melanoma = test system: UACC-257 melanoma
M14 melanoma = test system: M14 melanoma
NCI-H522 lung = test system: NCI-H522 lung
K-562 leukemia = test system: K-562 leukemia

SMILES	growth (NCI-H23 lung)	growth (NCI-H226 lung)	growth (NCI-H460 lung)	growth (HOP-92 NSCLC)	growth (A549/ATCC NSCLC) [%]	growth (786-0 renal)	growth (COLO 205 colon)	growth (DU-145 prostate)	growth (MALME-3M melanoma)	growth (MDA-MB-231 breast)	growth (RXF 393 renal)	growth (SF-268 CNS)	growth (SF-295 CNS)	growth (SF-539 CNS)	growth (UACC-257 melanoma) [%]	growth (M14 melanoma)	growth (NCI-H522 lung)	growth (K-562 leukemia)
CCCc1nc(C(C)(C)O)c(C(=O)O)n1Cc1ccc(-c2ccccc2-c2nn[nH]n2)cc1	103%	103%	105%	91.7%	99	104%	111%	120%	102%	109%	117%	101%	95.3%	103%	103	109%	–	–
COc1ccc(-c2nn(-c3cccc(Cl)c3)cc2C=C(C#N)C#N)cc1	-45.2% (active)	25.4%	1.56% (active)	11%	19.1	-8.39% (active)	-9.68% (active)	3.57% (active)	17.7%	-40.3% (active)	-5.72% (active)	13.3%	–	2.34% (active)	38.5	-18% (active)	-12.1% (active)	-13.2% (active)
COc1ccc(C(c2ccc(OCCN(C)C)cc2)c2cc3ccccc3c3ccccc23)cc1 (stereo not drawn)	78.4%	87.5%	-28.6% (active)	63.6%	55	50.6%	-50.6% (active)	34.2%	-43.4% (active)	17.1%	49.5%	67.3%	58%	66.9%	–	-72.3% (active)	75%	-29.9% (active)
N#Cc1c(-c2ccc(Cl)cc2)n(O)c2ccccc12	-13.5% (active)	75.7%	9.12% (active)	-8.45% (active)	26.9	8.19% (active)	115%	25.4%	6.37% (active)	30.5%	9.91% (active)	32.5%	42.1%	-10.1% (active)	47.4	13.5%	10.7%	11.6%
Nc1nc(Cl)nc2c1ncn2C1O[C@H](CO)[C@@H](O)[C@@H]1F (stereo partly drawn)	-9.12% (active)	2.75% (active)	3.27% (active)	38.4%	23.4	-34.1% (active)	37.6%	-3.84% (active)	60.9%	70%	42.2%	9.03% (active)	14.2%	37.7%	22.7	-48.4% (active)	–	–
CCCCN1C(=O)CC(SC2CC(=O)N(CCCC)C2=O)C1=O (stereo not drawn)	97.9%	104%	108%	97.8%	119	112%	102%	103%	–	108%	122%	101%	109%	105%	98.6	113%	–	118%
O=C1Cc2cc(CCN3CCN(c4nsc5ccccc45)CC3)c(Cl)cc2N1	102%	99.5%	103%	64.9%	95.4	106%	109%	95.4%	94.2%	89.5%	91.7%	92.9%	91.9%	105%	86.3	105%	–	–
COc1ccc(-c2nn(-c3cccc(Cl)c3)cc2-c2c(C#N)c(=O)n3[nH]c(-c4ccccc4)nc3c2C#N)cc1	81.1%	88%	105%	93.3%	–	89.4%	123%	102%	–	87.1%	95.9%	101%	58.8%	100%	110	109%	72.4%	78.3%
CCc1c2c(nc3ccc(OC(=O)N4CCC(N5CCCCC5)CC4)cc13)-c1cc3c(c(=O)n1C2)COC(=O)[C@]3(O)CC	5.19% (active)	7.44% (active)	5.87% (active)	72.3%	39.6	-47.7% (active)	58.1%	-5.72% (active)	36.2%	102%	37.7%	12.5%	-24.5% (active)	-22.1% (active)	57.6	2.35% (active)	–	–
